Assay outcomes (PubChem BioAssay)
Only some compounds are listed: those with a hit (about 0.84% of all), similar ones and a draw of the others.
SRC3 TRFRET art: TR-FRET detection interference compounds, artefact control for PPARgamma SRC-3 recruitment agonists, biochemical, TR-FRET ratio; TR-FRET artefact counter-screen, PPARgamma/SRC-3 format; hits give high values; TR-FRET ratio at 8 µM; 0.39% of 99,000 active
PPARg SRC-1 ag: PPARgamma agonists recruiting SRC-1 coactivator, primary screen, biochemical; AID 631, 2007; PPARgamma-SRC-1 coactivator recruitment biochemical assay; Peroxisome proliferator-activated receptor gamma (Homo sapiens), P37231; activation, % at 8 µM; 0.41% of 200,000 active; in the data active means activation above about 19%;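 further: 0% = DMSO and 100% = reference agonist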
Target sequence (P37231 whole entry, looked up): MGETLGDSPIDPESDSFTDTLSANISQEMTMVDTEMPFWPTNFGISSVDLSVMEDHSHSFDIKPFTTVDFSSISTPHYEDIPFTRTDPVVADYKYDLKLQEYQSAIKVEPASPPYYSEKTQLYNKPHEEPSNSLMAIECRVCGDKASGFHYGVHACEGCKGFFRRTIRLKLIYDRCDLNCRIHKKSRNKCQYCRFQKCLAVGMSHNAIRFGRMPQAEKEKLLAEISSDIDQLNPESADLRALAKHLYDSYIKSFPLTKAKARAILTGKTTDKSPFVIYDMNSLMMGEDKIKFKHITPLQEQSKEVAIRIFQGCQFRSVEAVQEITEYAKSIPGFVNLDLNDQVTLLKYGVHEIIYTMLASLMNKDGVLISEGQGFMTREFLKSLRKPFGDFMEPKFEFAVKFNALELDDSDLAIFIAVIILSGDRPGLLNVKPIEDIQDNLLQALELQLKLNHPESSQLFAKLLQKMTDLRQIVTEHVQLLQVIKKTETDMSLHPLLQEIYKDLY
PPARg SRC-3 ag: PPARgamma agonists recruiting SRC-3 coactivator, primary screen, biochemical. Peroxisome proliferator-activated receptor gamma (Homo sapiens), P37231. biochemical PPARgamma/SRC-3 coactivator recruitment assay. activation, % at 8 µM. 0.26% of 200,000 active. AID 731, 2007; in the data active means activation above about 23%;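 further: 0% = DMSO and 100% = reference agonist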
SRC1 TRFRET art: TR-FRET detection interference compounds, primary screen, artefact control for PPARgamma SRC-1 recruitment agonists, biochemical, TR-FRET emission ratio; AID 1051, 2008; TR-FRET ratio at 8 µM; 0.34% of 99,000 active; TR-FRET detection artefact counter-screen; hits give high values; in the data active means TR-FRET ratio above about 2300
TR-FRET SRC-2 ct: TR-FRET signal artefacts, primary screen, artefact control for PPARgamma SRC-2 agonist project, biochemical; TR-FRET artefact counter-screen; hits give high values; TR-FRET ratio at 8 µM; 0.4% of 200,000 active
PPARg SRC2 recr: agonists of PPARg-SRC-2 recruitment, primary screen, biochemical, HTS | PPARgamma LBD-SRC-2 recruitment | 0.34% of 200,000 active | activation, % at 8 µM | Peroxisome proliferator-activated receptor gamma (Homo sapiens), P37231; in the data active means activation above about 22%;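 further: 0% = vehicle and 100% = reference agonist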
* hit, by the source's call; · = no result shown. Unless noted, no stated cut-off is given here; in the data, active means TR-FRET ratio above about 2000; inactive means the rest.

SMILES	SRC3 TRFRET art	PPARg SRC-1 ag	PPARg SRC-3 ag	SRC1 TRFRET art	TR-FRET SRC-2 ct	PPARg SRC2 recr
c1ccc(CCNc2ncnc3ccccc23)cc1	1558	6	8	1989	1648	6
Cc1cc(=O)n2nc(N3CCCC(C(=O)N4CCN(c5ccccc5)CC4)C3)sc2n1 (stereo not drawn)	1673	2	2	1932	1636	-2
Fc1ccc(CSc2ncnc3c2oc2ccccc23)cc1	1683	15	10	2218	1720	10
CCOC(=O)Cc1nnc(NC(=O)c2cccc(OCC)c2)s1	·	1	4	·	1642	-6
Cc1nnc(SCc2ccccc2)n1N	1541	22*	-9	2275	1367	3
COc1ccc(NC(=O)CSc2ccc3c4c(cccc24)C(=O)c2ccccc2-3)cc1	·	14	43*	·	1589	-5
COc1ccccc1NC(=O)C1=C(C)NC(SCC(=O)c2ccc(C)cc2)=C(C#N)C1c1ccco1 (stereo not drawn)	·	11	23	·	2554*	9
CCn1c2ccccc2c2cc(NC(=O)c3cc(OC)c(OC)c(OC)c3)ccc21	·	8	13	·	1668	6
N#Cc1ccccc1Sc1ccccc1C(=O)OCC(N)=O	1573	7	0	1827	1702	4
O=C(c1cn(-c2ccccc2)nc1-c1cccs1)N1CCN(c2ccc(F)cc2)CC1	·	12	12	·	2165*	3
COc1cccc(-c2cc3nc(-c4ccccc4)cc(N4CCC5(CC4)OCCO5)n3n2)c1	·	9	8	·	2317*	7
Cc1cc(C)c2nc(SCC(=O)Nc3ccc(S(=O)(=O)N4CCCC4)cc3)c(C)cc2c1	·	9	8	·	1973*	2
COC(=O)c1ccc(OC(=O)CCN2c3ccccc3Sc3ccccc32)cc1	2754*	11	6	1971	2002*	16
CCOC(=O)Cc1csc(NC(=O)CSc2nc(-c3ccccc3)c(C#N)c(=O)[nH]2)n1	1539	5	0	1835	1702	6
Cc1ccccc1NC(=S)N(CCN1CCCCC1)Cc1ccco1	1622	5	3	2157	2001*	4
O=C(CSc1nnc(CCCO)n1-c1ccccc1)Nc1nccs1	1651	5	-3	1841	1549	7
CCn1c(=O)cc(SCC(=O)NCc2ccc(C)o2)c2ccccc21	·	11	5	·	1550	10
COc1ccc(C2Nc3ccccc3C(=O)N2c2ccccc2)cc1CSc1ccccn1 (stereo not drawn)	2243*	-4	3	1840	1815	-9
N#Cc1cc2c(nc1SCC(=O)Nc1sc3c(c1C#N)CCC3)CCCC2	·	14	2	·	1572	10
COc1ccc(OC)c2[nH]c(C(=O)O)cc12	·	5	-5	·	1758	-3
CCOC(=O)Cn1cnc2c(C#N)c3n(c2c1=O)CCCCC3	·	-3	11	·	1609	-1
O=C(CSc1nnc(Cc2csc(Nc3cccc(Cl)c3)n2)o1)N1CCc2ccccc21	·	13	19	·	2013*	15
CSCCNC(=O)c1cccc(Cl)c1	1317	-6	-4	1660	1579	-3
Cc1cc(C(=O)N/N=C/c2cn[nH]c2-c2ccccc2)cs1	1708	6	7	1622	1759	25*
O=C(NCc1n[nH]c(=S)n1-c1ccc(Br)cc1)c1ccc(S(=O)(=O)N2CCOCC2)cc1	1445	5	4	1728	1713	22*
SMILES	SRC3 TRFRET art	PPARg SRC-1 ag	PPARg SRC-3 ag	SRC1 TRFRET art	TR-FRET SRC-2 ct	PPARg SRC2 recr
Cc1cc(C)c2nc(SCC(=O)N3CC(=O)Nc4ccccc43)c(C#N)cc2c1	·	-4	-2	·	3300*	12
Cc1cnc(N)c2c(=O)oc3ccccc3c12	·	1	7	·	2018*	5
Cc1nn(-c2ccccc2)c(N2CCCC2)c1/C=C1\N=C(c2ccc(F)cc2)OC1=O	1603	6	3	1798	1549	2
Cn1cc(Cl)c(-c2n[nH]c(=S)n2-c2ccc(F)cc2)n1	1845	17	10	2344*	1896	21
O=C(COc1ccc2ccccc2c1)Nc1ccc(S(=O)(=O)N2CCCCCC2)cc1	·	3	0	·	2073*	18
Cc1ccccc1N1C(=S)NC2c3ccccc3OC1(C)C2C(=O)N(C)C (stereo not drawn)	1636	11	1	1847	1596	-5
CCOc1ccc(NC(=O)/C(=C\c2ccc(OC(C)=O)c(OC)c2)NC(C)=O)cc1	1501	-2	-1	1861	1512	-3
Cc1cc(C)c2c(c1)NC(c1cc3c(cc1Br)OCO3)C1CC=CC21 (stereo not drawn)	1516	45*	0	3042*	1654	6
CCCn1c(NC(=O)c2ccc(Br)cc2)nc2ccccc21	·	34*	-1	·	1587	2
Cc1cccc(C)c1NC(=S)Nc1c(C)n(C)n(-c2ccccc2)c1=O	1560	26*	-5	1821	1391	-1
Cn1ccnc1C1CCCCN1Cc1nc(-c2ccc3c(c2)OCO3)no1 (stereo not drawn)	1488	38*	-3	3563*	1447	-7
O=S(=O)(c1ccccc1)c1nc(-c2ccco2)oc1N1CCOCC1	·	26*	3	·	1561	5
CCOC(=O)CCNC(=O)Nc1ccc2nc(C)n(Cc3cccc(Cl)c3)c(=O)c2c1	·	18	17	·	1989*	9
Cn1ccnc1SCC(=O)Nc1cccc(S(=O)(=O)N2CCCCCC2)c1	1653	7	6	1996	1896	6
O=C(O)c1cnn(-c2ccccc2)c1-n1cccc1	·	3	14	·	1618	7
Cc1ccc(-c2nnc(CSc3nc4cc5c(cc4cc3C)OCO5)o2)cc1	·	2	-11	·	1485	6
O=C(Cn1c(SCc2ccccc2)nc2ccccc21)N1CCOCC1	·	6	6	·	1576	-1
CC1(C)CN(c2ccccc2)N(C(=O)c2ccc(F)cc2)C1=O	·	0	4	·	1485	11
CCN(CC)c1ccc(NC(=O)c2ccccc2)cc1S(=O)(=O)Nc1ccccc1OC	2080*	6	3	2017	1639	-5
Cc1ccc(S(=O)(=O)NCCn2c(C)cc3ccccc32)cc1	·	9	13	·	2803*	9
Cc1ccc(NC(=O)CSc2ncnc3ccccc23)cc1S(=O)(=O)N1CCCCC1	2119*	5	5	1842	1451	1
COc1ccc(/C(N)=N/OC(=O)CN(C)S(=O)(=O)c2ccc(C)cc2)cc1	1722	22*	5	1999	1857	4
Nc1nc(-c2cccc(F)c2)cs1	1610	4	16	2055	1722	2
O=C(CNC(=O)c1ccccc1Br)N/N=C/c1ccc(O)cc1	1479	-1	-1	1725	1575	2
CC(C)OC(=O)CSc1nc2cc3c(cc2cc1C#N)OCO3	·	54*	5	·	1557	3
CCOC(=O)c1sc2nc(CC(=O)OC)nc(NCc3ccco3)c2c1C	·	0	-4	·	1592	6
